A short description of experiment [1]: Viability counterscreen for antagonist of constitutive androstane receptor (CAR) against the NCATS DSHEA and TCM libraries (AID 1794837).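 Also: compound exposure lasted 24 h before viability reading; 0% is about no effect.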 The note with it: CAR reporter cell line viability counterscreen, qHTS; series mostly up to 40 µM. In outline:
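Fluorescence from CellTiter-Fluor reports live-cell protease activity in HepG2-CYP2B6-hCAR cells treated for 24 h with substances alongside 48 uM CITCO.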
(In general: The purpose of a counterscreen is to sort out artefacts and off-target activity.)

The nature of experiment [2]: Viability counterscreen for agonist of constitutive androstane receptor (CAR) against the NCATS DSHEA and TCM libraries (AID 1794838).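 Also: cells exposed to compound for 24 h; 0% is about no effect.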 The note with it: HepG2 cell viability counterscreen, CAR agonist assay, co-treated with 0.75 µM CAR antagonist; series mostly up to 40 µM. The method in brief: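 In agonist mode, PK11195 is added at 0.75 uM final to HepG2-CYP2B6-hCAR cells dosed with test substances. Cultures incubate 24 h at 37C before a protease-based fluorogenic viability readout.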

Experiment [3] has as its target Nuclear receptor subfamily 1 group I member 3 (Homo sapiens) (UniProt Q14994). The experiment is described as follows: Primary qHTS for agonist of constitutive androstane receptor (CAR) against the NCATS DSHEA and TCM libraries (AID 1794839).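 Also: HepG2 cells expressing human CAR with a CYP2B6 reporter plus PK11195 antagonist; luciferase reporter luminescence read with ONE-Glo; 0% is about no effect.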 The note with it: CAR agonist reporter cells, qHTS luminescence, CAR antagonist co-added at 0.75 µM; series mostly up to 40 µM. The method in brief: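 Cells stably carrying hCAR and a CYP2B6 reporter (HepG2 background) are seeded and allowed 5 h to adhere. Substances at multiple concentrations are added alongside 0.75 µM PK11195, and luciferase signal is measured after 24 h.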

The nature of experiment [4]: HepG2 viability counterscreen (readout 2: ATP content) against the NCATS DSHEA and TCM libraries (AID 1794840).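 Also: HepG2 cells exposed to substances for about 24 h; 0% is about no effect.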 The note with it: ATP content luminescence; series mostly up to 27.3 µM. In outline: (§1)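 Cytotoxicity was assessed in HepG2 cells plated at 1,000 cells/well and exposed for about 24 hours to a concentration series. Protease activity and ATP content were measured sequentially in each well.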

Experiment [5] can be described thus: HepG2 viability counterscreen (readout 1: protease activity) against the NCATS DSHEA and TCM libraries (AID 1794841).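 Also: cells exposed to compounds for about 24 h before the protease read; 0% is about no effect.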 The note with it: qHTS concentration series; series mostly up to 27.3 µM. The method in brief:
as §1

The target of experiment [6] is Glutathione peroxidase 1 (Homo sapiens) (UniProt P07203). The experiment is described as follows: Primary qHTS Assay for Inhibitors of Recombinant Selenoprotein Glutathione Peroxidase 1 (GPX1) (AID 1845191). Also: nearly all actives have a fitted effect of over 65% in size. As to activity, negative = inhibition: % is scaled to controls: 0 for no effect and ±100 for the full control effect. The note with it: recombinant GPX1, GR-coupled NADPH fluorescence, 15 min; series mostly up to 48.8 µM. In outline: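 GPX1 10 nM, GR 100 nM, GSH 1 mM, NADPH 0.5 mM, CHP 0.5 mM (final). 30-min cpd preincubation, RT. Ex340/Em450 read t=0, t=15 min.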
Sequence of Glutathione peroxidase 1 (Homo sapiens) (P07203 whole entry, looked up): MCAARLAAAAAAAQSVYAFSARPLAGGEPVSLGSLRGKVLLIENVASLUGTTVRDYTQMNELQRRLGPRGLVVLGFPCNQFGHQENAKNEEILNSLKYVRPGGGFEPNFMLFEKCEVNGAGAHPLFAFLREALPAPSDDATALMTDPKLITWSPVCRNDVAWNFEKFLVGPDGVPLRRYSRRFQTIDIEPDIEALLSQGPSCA

Experiment [7] concerns the target Phospholipid hydroperoxide glutathione peroxidase GPX4 (Homo sapiens) (UniProt P36969). The experiment is described as follows: Primary qHTS Assay for Inhibitors of Recombinant Selenoprotein Glutathione Peroxidase 4 (GPX4) (AID 1845192). Also: nearly all actives have a fitted effect of over 65% in size. Also: potency is read from the fitted curve at half-maximal effect. As to activity change, negative = inhibition: % is scaled to controls: 0 for no effect and ±100 for the full control effect. The note with it: recombinant GPX4, GR-coupled NADPH fluorescence, 15 min; series mostly up to 50 µM. In outline:
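qHTS, GR-coupled: GPX4 200 nM + cpd 30 min RT → GSH 1 mM, NADPH 0.5 mM, GR 100 nM → CHP 0.5 mM start; fluor 340/450 at t0 and t15 min; no-enzyme wells as control.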

Experiment [8] in a line: NCATS anti-infectives library activity on HEK293 viability as a counter-qHTS vs the C. elegans viability qHTS (AID 1745854).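 Also: HEK293 cells exposed to compounds for 24 hr before the viability read; % is scaled to controls: 0 for no effect and ±100 for the full control effect.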 The note with it: HEK293 viability counter-screen; series mostly up to 41.8 µM. The method in brief: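 Counter-screen for cytotoxicity: HEK293, 24 hr, 37C, compounds up to 41.7 uM final (a dilution series, 1:5). Readout CellTiter-Glo luminescence, 10 min RT. Digitonin control, 83.3 uM final.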
A general note: In qHTS, concentration-response curves come from the screen itself.

The target in experiment [9] is Luciferin 4-monooxygenase (Photinus pyralis) (UniProt P08659). Put plainly: Primary firefly luciferase (FLuc) qHTS assay for identification of artifact compounds. (AID 1845220). Also: nearly all actives have a fitted effect of over 60% in size.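 As to activity change, negative = inhibition: plate controls were DMSO vehicle for no effect and no enzyme for full effect.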 The conditions noted are these: purified firefly luciferase, luminescence, 5 min; series mostly up to 54.1 µM. In outline: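 In this counter-screen for luciferase artifacts, test compounds met substrate (10 uM each luciferin and ATP) before 10 nM enzyme started the reaction. Light output was measured 5 min later.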

For experiment [10], the target named is Catechol O-methyltransferase (Homo sapiens) (UniProt P21964). The experiment is described as follows: Confirmatory Screen for Target Class Profiling of Small Molecule Inhibitors of Methyltransferases (AID 1745852; calls by dose curve; as to activity change, negative = inhibition: % is scaled to controls: 0 for no effect and ±100 for the full control effect). The conditions noted are these: MTase-Glo luminescence, SAH detection, recombinant enzyme; measured here: COMT max response; stronger effect = lower value.
Sequence of Catechol O-methyltransferase (Homo sapiens) (P21964 whole entry, looked up): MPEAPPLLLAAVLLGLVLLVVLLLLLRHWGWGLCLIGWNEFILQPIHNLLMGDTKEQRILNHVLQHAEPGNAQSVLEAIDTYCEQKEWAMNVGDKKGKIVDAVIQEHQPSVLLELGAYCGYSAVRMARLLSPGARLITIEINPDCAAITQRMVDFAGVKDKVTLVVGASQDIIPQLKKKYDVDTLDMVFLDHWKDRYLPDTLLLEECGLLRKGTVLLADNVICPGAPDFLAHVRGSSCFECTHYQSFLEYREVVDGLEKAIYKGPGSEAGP

For experiment [11], the target named is Guanidinoacetate N-methyltransferase (Homo sapiens) (UniProt Q14353). The experiment is described as above. The conditions noted are these: MTase-Glo luminescence, SAH detection, recombinant enzyme; activity change, negative = inhibition: at 57.3 µM (top of the series) unless noted; series mostly up to 57.3 µM.
Experiment [12] concerns the target Nicotinamide N-methyltransferase (Homo sapiens) (UniProt P40261). Described as above. The note with it: MTase-Glo luminescence, SAH detection, recombinant enzyme; measured here: NNMT max response; stronger effect = lower value.
Experiment [13] has as its target Phenylethanolamine N-methyltransferase (Homo sapiens) (UniProt P11086). The experiment is described as above. The conditions noted are these: MTase-Glo luminescence, SAH detection, recombinant enzyme; measured here: PNMT max response; stronger effect = lower value.
Experiment [14] can be described thus: NCATS anti-infectives library activity on the primary C. elegans qHTS viability assay (AID 1745855; calls by dose curve). The note with it: C. elegans worm area imaging, day 7; at 41.8 µM (top of the series). The method in brief:
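GFP read-out by 488 nm laser cytometry at day 0, 3 and 7, gated on object perimeter, area and peak intensity, scored viability of PE254-GFP-FLuc worms exposed to compound in S medium with bacterial capsules at 21 °C.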

The values below come from PubChem BioAssay (NCATS).

Each structure is given as a SMILES string. Where “and” joins values, the source holds several entries; their conditions need not be identical. Equal entries are not always repeated. Results filed as inconclusive are left out. Where a structure was tested more than once in an assay, its records may differ in their call. Calls of active or inactive are those of the source. Unless noted, calls follow the shape of the dose curve; as a rule, active = well fitted curve in the direction sought with a large enough effect; inconclusive = small, poorly fitted or top-dose-only effect, or another doubt; inactive = no such curve, though single readings can be large; an effect the other way counts as inactive or inconclusive.

Sequence of Phospholipid hydroperoxide glutathione peroxidase GPX4 (Homo sapiens) (P36969 whole entry, looked up): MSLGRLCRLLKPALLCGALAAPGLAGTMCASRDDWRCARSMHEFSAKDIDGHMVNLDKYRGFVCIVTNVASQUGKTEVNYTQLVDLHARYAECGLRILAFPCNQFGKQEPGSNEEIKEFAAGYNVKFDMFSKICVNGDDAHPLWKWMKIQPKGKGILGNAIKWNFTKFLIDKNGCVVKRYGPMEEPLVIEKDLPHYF
Sequence of Nicotinamide N-methyltransferase (Homo sapiens) (P40261 whole entry, looked up): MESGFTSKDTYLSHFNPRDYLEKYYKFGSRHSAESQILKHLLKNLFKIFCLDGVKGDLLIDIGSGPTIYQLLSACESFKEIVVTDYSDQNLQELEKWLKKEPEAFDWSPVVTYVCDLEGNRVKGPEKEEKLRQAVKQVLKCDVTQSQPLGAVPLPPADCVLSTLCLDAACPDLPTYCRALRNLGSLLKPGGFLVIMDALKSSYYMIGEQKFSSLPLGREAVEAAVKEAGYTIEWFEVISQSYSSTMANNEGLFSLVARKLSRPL
Sequence of Phenylethanolamine N-methyltransferase (Homo sapiens) (P11086 whole entry, looked up): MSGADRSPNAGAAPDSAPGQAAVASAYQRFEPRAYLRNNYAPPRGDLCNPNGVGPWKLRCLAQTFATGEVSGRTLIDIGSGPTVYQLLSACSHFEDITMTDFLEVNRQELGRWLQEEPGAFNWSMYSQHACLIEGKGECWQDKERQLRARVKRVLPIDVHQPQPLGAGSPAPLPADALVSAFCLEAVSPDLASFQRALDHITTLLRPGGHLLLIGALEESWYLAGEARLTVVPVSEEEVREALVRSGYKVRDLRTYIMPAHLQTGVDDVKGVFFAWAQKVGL
Sequence of Nuclear receptor subfamily 1 group I member 3 (Homo sapiens) (Q14994 whole entry, looked up): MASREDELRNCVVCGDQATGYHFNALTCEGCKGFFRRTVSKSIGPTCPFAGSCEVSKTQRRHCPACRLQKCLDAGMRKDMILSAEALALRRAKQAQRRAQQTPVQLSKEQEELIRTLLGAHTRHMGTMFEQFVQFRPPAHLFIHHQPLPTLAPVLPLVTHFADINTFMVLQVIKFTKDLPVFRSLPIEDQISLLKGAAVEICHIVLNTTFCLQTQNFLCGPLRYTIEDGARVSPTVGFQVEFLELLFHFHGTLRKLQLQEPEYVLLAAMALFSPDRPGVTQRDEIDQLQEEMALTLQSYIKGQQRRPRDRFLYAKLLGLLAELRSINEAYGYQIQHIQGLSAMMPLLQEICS

For the molecule `CC1=C(/C=C/C(C)=C/C=C/C(C)=C/C=C/C=C(C)/C=C/C=C(C)/C=C/C2=C(C)CCCC2(C)C)C(C)(C)CCC1`, the outcome in [1], in experiment [2], in experiment [3], in [4] and in experiment [5] was “inactive” in each case. Further, the Potency result in [6] and in experiment [7] was “inactive” in each case.

Regarding `COC(=O)C1=CO[C@@H](O[C@@H]2O[C@H](CO)[C@@H](O)[C@H](O)[C@H]2O)[C@@H]2[C@@H](C)[C@@H](O)C[C@H]12`, the outcome in [8] is “inactive”. The Potency result in [6], in [7] and in [9] was “inactive” throughout.

Turning to `Cc1c(C)c2c(c(C)c1O)CC[C@@](C)(CCC[C@H](C)CCC[C@H](C)CCCC(C)C)O2`, the outcome in experiment [4] and in experiment [5] was “inactive” throughout.

On to `Cc1ccc2c(c1)C=Cc1cc(C)ccc1C2c1cn(Cc2ccc(C(=O)Nc3nn[nH]n3)o2)c(=O)[nH]c1=S`, for which the values for the activity in experiment [10], in [12] and in experiment [13] were -11%, -18.9% and -2.77%, respectively. The activity change, negative = inhibition in experiment [11] is -0.0663%. Moreover, the Potency result in experiment [7] and in experiment [9] was “inactive” each time.

For the molecule `CC1(C)CC[C@]2(C(=O)O[C@@H]3O[C@H](CO)[C@@H](O)[C@H](O)[C@H]3O)CC[C@]3(C)C(=CCC4[C@@]5(C)C[C@@H](O)[C@H](O)[C@@](C)(CO)C5CC[C@]43C)C2C1` (stereo partly drawn), the activity is -71.4% in [10], -8.27% in experiment [12] and -4.38% in experiment [13]. Moreover, the activity change, negative = inhibition in [11] was -8.61% [at 19.1 µM]. For the same molecule, the Potency entry in [6], in experiment [7] and in experiment [9] was “inactive” throughout.

For the molecule `N[C@H]1C[C@H]1c1ccc(-c2cccc(O)c2)cc1`, the outcome in [8] and in experiment [14] was “inactive” each time. Besides, the Potency result in experiment [6] and in [9] was “inactive” throughout.

For `Cc1[nH]cnc1C1CCN(c2nc3cccc4c3n2CCC4=O)CC1`, the activity is 1.4% in [10], -9.9% in experiment [12] and 1.15% in [13]. In addition, in experiment [11], the activity change, negative = inhibition came out at 0.0241%. Also, the Potency entry in experiment [6], in experiment [7] and in [9] was “inactive” in each case.

`O=C1NC(=Nc2ccccc2F)S/C1=C\c1ccc(C(=O)O)cc1`: the Potency result in experiment [6] was “inactive”.

Consider `OC[C@H]1O[C@@H](Oc2cc(O)cc(/C=C/c3ccc(O)cc3)c2)[C@H](O)[C@@H](O)[C@@H]1O`, for which the outcome in experiment [8] was “inactive”. Moreover, the Potency result in experiment [6], in [7] and in experiment [9] was “inactive” in each case.

Take `Cc1nnc(C(C)C)n1C1CC2CCC(C1)N2CC[C@H](NC(=O)C1CCC(F)(F)CC1)c1ccccc1` (stereo partly drawn): the outcome in [8] was “inactive”. Also, the Potency result in [6], in experiment [7] and in experiment [9] was “inactive” throughout.

Take `COCC(=O)Nc1cc(Sc2ccccc2)ccc1N=C(NC(=O)OC)NC(=O)OC`: the Potency result in [6] is “inactive”.

For the molecule `O=C(O)C[C@H](O)C[C@H](O)/C=C/c1c(C2CC2)nc2ccccc2c1-c1ccc(F)cc1`, the outcome in [8] is “inactive”. In addition, the Potency entry in experiment [6] and in experiment [9] was “inactive” throughout. The Potency entry in experiment [7] was “inactive and 22.4 µM (active)”.

As for `CCOC(=O)[C@H]1O[C@@H]1C(=O)N[C@@H](CC(C)C)C(=O)NCCC(C)C`, the outcome in experiment [8] and in experiment [14] was “inactive” each time. Besides, the Potency result in experiment [6], in [7] and in [9] was “inactive” throughout.

`Oc1ccc([C@H]2COc3cc(O)ccc3C2)cc1`: the Potency entry in experiment [6] and in experiment [7] was “inactive” each time.

For `NCc1ccc(OCCCc2sc(-c3ccc4c(c3)/C(=N/Nc3nc5ccccc5s3)CCC4)nc2C(=O)O)cc1`, the Potency result in experiment [6] and in experiment [7] was “inactive” throughout.

For the molecule `CC(C)N=c1cc2n(-c3ccc(Cl)cc3)c3ccccc3nc-2cc1Nc1ccc(Cl)cc1`, the Potency entry in experiment [6] and in [7] was “inactive” each time.

For the molecule `CC1(C)C(C=C(Cl)Cl)C1C(=O)OCc1cccc(Oc2ccccc2)c1` (stereo not drawn), the Potency result in experiment [6] and in experiment [7] was “inactive” throughout.

For `CC1CCC2(C(=O)OC3OC(CO)C(O)C(O)C3O)CCC3(C(=O)O)C(=CCC4C5(C)CCC(OC6OC(C)C(O)C(O)C6O)C(C)(C)C5CCC43C)C2C1C` (stereo not drawn), the Potency result in [6] and in experiment [7] was “inactive” throughout.

Take `CC(=O)c1c(O)cc2cccc3c2c1CC(C)(O)O3` (stereo not drawn): the Potency entry in [6] and in [7] was “inactive” each time.

On to `CCC(=O)O[C@]1(C(=O)CCl)[C@@H](C)C[C@H]2[C@@H]3C[C@H](F)C4=CC(=O)C=C[C@]4(C)[C@@]3(F)[C@@H](O)C[C@@]21C`, for which the Potency result in experiment [6] and in experiment [7] was “inactive” each time.

`COC(F)(F)C(Cl)Cl`: the Potency entry in experiment [6] and in experiment [7] was “inactive” throughout.

On to `COc1cc(NC(=O)c2ccccn2)ccc1Cl`, for which the Potency entry in [6] and in [7] was “inactive” in each case.

`O=C(O)c1ccc(CCCc2ccc(OCCc3ccc(F)cc3)cc2)o1`: in [6], the Potency result is “inactive”. For the same molecule, the Potency in experiment [7] is 16.1 µM (active).

For `Clc1cc(Cl)c(OCC#CI)cc1Cl`, the Potency result in experiment [6] and in experiment [7] was “inactive” throughout.

As for `CC(=O)OC(C)OC(=O)C(C)c1ccc(-c2ccccc2)c(F)c1` (stereo not drawn), the Potency result in experiment [6] and in experiment [7] was “inactive” throughout.

For `CCCCCCCCCCCCCC[n+]1ccc(C)cc1`, the Potency result in experiment [6] and in experiment [7] was “inactive” each time.

On to `C=C1CC/C=C(/CO)C(=O)C[C@@H]2[C@@H]1CC2(C)C`, for which the Potency entry in experiment [6] and in [7] was “inactive” in each case.

Take `O=C(c1ccc(C#Cc2cccc(F)c2)cn1)N1CC2CC2C1` (stereo not drawn): the Potency result in experiment [6] and in experiment [7] was “inactive” each time.

Take `C=CC(C)(O)CC/C=C(/C)C(=O)OC1C(OC2OCC(OC3OC(CO)C(O)C(O)C3O)C(OC3OCC(O)C(OC4OC(C)C(O)C(O)C4O)C3O)C2O)COC(OC(=O)C23CCC(C)(C)CC2C2=CCC4C5(C)CCC(OC6OC(CO)C(OC7OC(CO)C(O)C(OC8OCC(O)C(O)C8O)C7O)C(O)C6O)C(C)(C)C5CCC4(C)C2(C)CC3O)C1O` (stereo not drawn): the activity, negative = inhibition in experiment [6] is -7.71% [at 9.52 µM] (inactive). Also, the outcome in experiment [7] was “inactive [at 9.73 µM]”.
